The record followed here is PubChem BioAssay.

Active and inactive are the calls of the source. Unless noted, no rule for the calls is given here.

Assay [1] concerns Wnt5a (protein binding on small-molecule microarray). Description: small molecules binding Wnt5a protein – biophysical, small-molecule microarray, 635/667 nm fluorescence, primary screen (AID 1142).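 Also: fluorescence read at 667 nm with signal to noise per printed feature.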 To be noted: 635 nm fluorescence, higher = more signal.
The nature of assay [2]: ATP-based viability of Huh7 replicon cells – cell-based, CellTiter-Glo luminescence, basal, 48 h, cytotoxicity control for HCV replication inhibitor project, primary screen (AID 1143).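 Also: Huh7 hepatoma cells carrying a hepatitis C replication reporter with no stimulus; test concentration not given here.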 To be noted: higher = more signal, called active from +8 up or from −8 down. A general note: A replicon is a self-replicating genome or part of one, used to study replication in cells.
Assay [3] is described as follows: Pseudomonas biofilm growth suppression – PAO1 strain, BacTiter-Glo luminescence, LB-PBS, primary screen (AID 1144). As to conditions: P. aeruginosa PAO1 biofilm, 12 h, higher = more signal.
Assay [4] can be described thus: basal CRE-LacZ reporter activity in PC12 – cell-based, unstimulated, primary screen (AID 1145). To be noted: no forskolin, luminescence, 4.5 h, higher = more signal, called active from +8 up or from −8 down.
A short description of assay [5]: forskolin-driven CRE-LacZ activity in PC12 – cell-based, CRE-LacZ reporter, forskolin-stimulated, primary screen (AID 1146).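 Also: PC12 cells with 6xCRE LacZ reporter stimulated by forskolin 10 µM; beta-galactosidase reporter signal reflecting CREB driven transcription.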 To be noted: luminescence, 4.5 h, higher = more signal, called active from +8 up or from −8 down.
The target in assay [6] is Streptavidin (Streptomyces avidinii) (UniProt P22629). Briefly: compounds binding control protein streptavidin – biophysical, small-molecule microarray, 635/667 nm fluorescence, artefact control for SMM compound annotation, primary screen (AID 1147).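 Also: signal reflects streptavidin binding to arrayed compounds as a control protein.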 As to conditions: higher = more signal.
A short description of assay [7]: probe aInhba binding on compound microarray – biochemical, small-molecule microarray, 635/667 nm fluorescence, primary screen (AID 1148).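 Also: score merges 667nm spot fluorescence with signal-to-noise for antibody binding to printed compounds.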 To be noted: higher = more signal.
Assay [8] addresses Torsin-1A (Homo sapiens) (UniProt O14656). Description: TOR1A wild-type binding on microarray – cell lysate, small-molecule microarray, lysate, 635/667 nm, primary screen (AID 1149). To be noted: COS7 hTOR1A-WT lysate, 635 nm fluorescence, higher = more signal.
Assay [9] shares this target. Briefly: torsin A mutant lysate binding on microarrays – cell lysate, small-molecule microarray, COS7 lysate, 635/667 nm fluorescence, primary screen (AID 1150).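 Also: score pools 667 nm emission and signal to noise measuring lysate protein binding.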 To be noted: COS7 hTOR1A mutant lysate, 635 nm fluorescence, higher = more signal.
Assay [10] concerns Sonic hedgehog protein (Shh). Description: Sonic hedgehog microarray binding compounds – biochemical, small-molecule microarray, 635/667 nm fluorescence, primary screen (AID 1151).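 Also: Shh protein binding to compounds spotted on small-molecule microarray slides; score combines spot fluorescence intensity with signal-to-noise across triplicate slides.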 To be noted: 635 nm fluorescence, higher = more signal.
Assay [11] is described as follows: optical density shifts of acrAB sulA E. coli – strain DRC41, OD650, 48 h, E. coli filamentation inducer project, primary screen (AID 1152).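 Also: E. coli MC1000 strain DRC41 lacking acrAB efflux pump and sulA.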 To be noted: higher = more signal, called active from +8 up or from −8 down.
Assay [12] in a line: probe aLefty1 binding on compound microarray – biochemical, small-molecule microarray, 635/667 nm fluorescence, primary screen (AID 1153).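 Also: score merges spot fluorescence with signal-to-noise ratio from the scanned slide images.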 To be noted: higher = more signal.
Assay [13] is described as follows: plasmodial surface anion channel blockers, osmotic lysis – cell-based, P. falciparum Indochina, OD700, 1 h, primary screen (AID 1154). To be noted: P. falciparum Indochina infected RBC osmotic lysis, higher = more signal, called active from +8 up or from −8 down.
Assay [14] is described as follows: plasmodial surface anion channel blockers, osmotic lysis – cell-based, P. falciparum Indochina, OD700, 2 h, primary screen (AID 1155).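 Also: lysis reports solute entry through the parasite surface anion channel PSAC.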 To be noted: P. falciparum Indochina infected erythrocytes, higher = more signal, called active from +8 up or from −8 down.
A short description of assay [15]: changes in parasitized red cell lysis, either direction – P. falciparum Indochina, OD700, 3 h, PSAC antagonist project, primary screen (AID 1156). To be noted: P. falciparum-infected erythrocytes, osmotic lysis, higher = more signal, called active from +8 up or from −8 down.
The nature of assay [16]: plasmodial surface anion channel blockers, osmotic lysis – cell-based, P. falciparum Indochina, OD700, 18 h, primary screen (AID 1157). As to conditions: P. falciparum Indochina infected erythrocytes, osmotic lysis OD700, 18 h; higher = more signal, called active from +8 up or from −8 down.
Assay [17] is described as follows: S6 kinase pathway phospho-S6 level changes – cell-based, A549, cytoblot, luminescence, serum-stimulated, primary screen (AID 1158).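 Also: serum-stimulated A549 lung adenocarcinoma cells; signal is phosphorylated S6 detected by cytoblot immunostaining with HRP secondary.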 As to conditions: 5 h, higher = more signal.
For assay [18], the target named is NADPH oxidase 2 (Homo sapiens) (UniProt P04839). Briefly: compounds shifting NOX2 Amplex Red fluorescence – cell-based, HEK293-NOX2, PMA-stimulated, NOX inhibitor project, primary screen (AID 1159). Also: test concentration not given here. To be noted: 45 min, higher = more signal, called active from +8 up or from −8 down.
Assay [19] addresses NADPH oxidase 4 (Homo sapiens) (UniProt Q9NPH5). Description: compounds shifting NOX4 Amplex Red fluorescence – cell-based, HEK293-NOX4, tetracycline-induced, NOX inhibitor project, primary screen (AID 1160). As to conditions: HEK293-NOX4, Amplex Red H2O2 fluorescence, 45 min; higher = more signal, called active from +8 up or from −8 down.
Assay [20] deals with NADPH oxidase 5 (Homo sapiens) (UniProt Q96PH1). Description: compounds shifting NOX5 Amplex Red fluorescence – cell-based, HEK293-NOX5, NOX inhibitor project, primary screen (AID 1161). As to conditions: HEK293-NOX5, ionomycin, 45 min, higher = more signal.
Chain of NADPH oxidase 5 (Homo sapiens) (Q96PH1 whole entry, looked up): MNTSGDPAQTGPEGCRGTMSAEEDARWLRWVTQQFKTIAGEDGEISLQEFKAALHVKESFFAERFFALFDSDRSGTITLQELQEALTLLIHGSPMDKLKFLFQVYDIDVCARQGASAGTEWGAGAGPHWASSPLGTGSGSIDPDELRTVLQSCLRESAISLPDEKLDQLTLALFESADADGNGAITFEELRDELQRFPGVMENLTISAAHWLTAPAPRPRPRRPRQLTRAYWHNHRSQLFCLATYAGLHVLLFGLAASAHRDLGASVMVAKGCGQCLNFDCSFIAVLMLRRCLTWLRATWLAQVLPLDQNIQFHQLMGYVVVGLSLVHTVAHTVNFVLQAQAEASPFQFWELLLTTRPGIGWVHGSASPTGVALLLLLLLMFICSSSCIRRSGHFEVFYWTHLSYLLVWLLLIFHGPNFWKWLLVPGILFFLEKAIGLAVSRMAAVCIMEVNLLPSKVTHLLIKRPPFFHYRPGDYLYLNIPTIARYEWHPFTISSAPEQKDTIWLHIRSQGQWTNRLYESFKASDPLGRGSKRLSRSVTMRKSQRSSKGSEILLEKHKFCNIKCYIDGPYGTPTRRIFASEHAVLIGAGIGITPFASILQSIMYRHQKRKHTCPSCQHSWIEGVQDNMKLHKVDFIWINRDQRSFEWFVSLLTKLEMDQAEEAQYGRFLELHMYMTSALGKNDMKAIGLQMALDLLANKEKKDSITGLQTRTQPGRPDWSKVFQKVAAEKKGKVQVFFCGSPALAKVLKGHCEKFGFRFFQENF

Chain of Streptavidin (Streptomyces avidinii) (P22629 whole entry, looked up): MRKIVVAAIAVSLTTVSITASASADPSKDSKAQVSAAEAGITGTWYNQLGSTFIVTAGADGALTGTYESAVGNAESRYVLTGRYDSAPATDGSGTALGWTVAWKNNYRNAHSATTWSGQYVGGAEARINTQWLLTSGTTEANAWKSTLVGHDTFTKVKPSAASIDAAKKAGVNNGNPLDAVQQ
Chain of NADPH oxidase 4 (Homo sapiens) (Q9NPH5 whole entry, looked up): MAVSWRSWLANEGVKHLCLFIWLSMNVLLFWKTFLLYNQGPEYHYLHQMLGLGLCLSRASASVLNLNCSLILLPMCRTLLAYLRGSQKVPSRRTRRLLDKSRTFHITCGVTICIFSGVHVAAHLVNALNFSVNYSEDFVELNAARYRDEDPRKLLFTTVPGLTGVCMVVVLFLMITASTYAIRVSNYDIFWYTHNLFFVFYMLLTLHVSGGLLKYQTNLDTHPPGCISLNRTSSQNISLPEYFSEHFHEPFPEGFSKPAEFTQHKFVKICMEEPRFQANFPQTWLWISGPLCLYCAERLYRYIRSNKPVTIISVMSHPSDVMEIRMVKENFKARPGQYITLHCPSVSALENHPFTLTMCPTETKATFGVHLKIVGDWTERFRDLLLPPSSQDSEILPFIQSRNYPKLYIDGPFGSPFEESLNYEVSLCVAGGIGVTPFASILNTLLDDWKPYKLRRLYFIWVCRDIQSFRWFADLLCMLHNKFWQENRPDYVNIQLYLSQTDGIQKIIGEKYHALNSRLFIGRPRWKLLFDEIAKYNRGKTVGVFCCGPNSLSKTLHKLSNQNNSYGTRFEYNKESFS
Chain of Torsin-1A (Homo sapiens) (O14656 whole entry, looked up): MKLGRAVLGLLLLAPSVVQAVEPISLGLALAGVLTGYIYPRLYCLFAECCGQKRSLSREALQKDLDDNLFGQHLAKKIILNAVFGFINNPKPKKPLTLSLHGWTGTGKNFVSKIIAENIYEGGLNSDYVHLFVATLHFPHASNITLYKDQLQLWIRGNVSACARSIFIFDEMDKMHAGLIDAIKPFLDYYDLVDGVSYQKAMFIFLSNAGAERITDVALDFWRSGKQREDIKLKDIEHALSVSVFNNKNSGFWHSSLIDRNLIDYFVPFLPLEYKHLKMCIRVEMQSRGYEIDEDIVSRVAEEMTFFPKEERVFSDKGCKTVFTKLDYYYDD
Chain of NADPH oxidase 2 (Homo sapiens) (P04839 whole entry, looked up): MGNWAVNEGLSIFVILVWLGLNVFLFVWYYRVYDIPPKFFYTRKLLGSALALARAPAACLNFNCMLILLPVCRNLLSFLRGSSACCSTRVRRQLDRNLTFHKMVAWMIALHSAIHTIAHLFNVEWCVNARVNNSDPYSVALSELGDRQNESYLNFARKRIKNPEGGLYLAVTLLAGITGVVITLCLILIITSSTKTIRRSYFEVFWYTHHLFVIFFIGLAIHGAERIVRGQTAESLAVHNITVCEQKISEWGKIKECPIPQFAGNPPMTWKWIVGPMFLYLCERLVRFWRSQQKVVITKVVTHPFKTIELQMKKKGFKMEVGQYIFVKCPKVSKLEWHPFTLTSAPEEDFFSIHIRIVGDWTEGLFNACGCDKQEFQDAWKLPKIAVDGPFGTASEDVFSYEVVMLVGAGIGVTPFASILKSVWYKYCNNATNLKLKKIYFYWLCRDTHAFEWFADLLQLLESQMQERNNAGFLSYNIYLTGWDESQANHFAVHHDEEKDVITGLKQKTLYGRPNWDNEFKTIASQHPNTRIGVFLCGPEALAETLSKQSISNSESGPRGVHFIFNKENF

As to `C[C@@H]1CC[C@H]2C(=O)O[C@@H](COc3ccc(C(C)(C)C)cc3)CN2[C@H]1c1ccc(Br)cc1`, the composite z-score is 0.0114 in assay [1]; 0.0826 in assay [6]; -0.0523 in [7]; 0.159 with Torsin-1A (Homo sapiens) [8]; -0.0416 in the assay with Torsin-1A (Homo sapiens) [9]; 0.526 in [10]. For the same compound, the composite z-score in assay [12] is -0.103. Further, the z-score in assay [2] was -0.0293 (inactive); in assay [3], 0.0807 (inactive); in assay [4], 0.345 (inactive); in assay [5], 0.213 (inactive); in assay [11] it was -0.113 (inactive); in assay [13] it was 1.25 (inactive). Moreover, the z-score in assay [14] was 0.937 (inactive); in [15], -0.897 (inactive); in assay [16], 0.588 (inactive); in assay [17] it was -0.261; in [18], -0.271 (inactive); in assay [19], 0.562 (inactive). The z-score in assay [20] turned out to be 0.257.

Consider `COC(=O)[C@H](C)NC(=O)CCC1CC(OC(=O)NCc2cccc3ccccc23)CC2(CCCC(COC(=O)NCCc3ccccc3OC)O2)O1` (stereo not given in full), for which the composite z-score in assay [1] is 0.259; in assay [6], 0.759; in [7] it was -0.0361; with Torsin-1A (Homo sapiens) [8], 0.475; with Torsin-1A (Homo sapiens) [9], 0.406; in [10] it was 0.963. In assay [12], this compound gave a composite z-score of -0.193. Also, the z-score in assay [2] was -0.701 (inactive); in assay [3], 0.326 (inactive); in [4] it was 0.556 (inactive); in [5] it was 0.684 (inactive); in [11] it was -0.731 (inactive); in assay [13], 7.29 (inactive). For the same compound, the z-score in assay [14] was 1.37 (inactive); in [15], -0.148 (inactive); in [16], 0.494 (inactive); in assay [17], -0.353; in assay [18], -0.49 (inactive); in [19], 0.357 (inactive). Besides, the z-score in [20] came to 0.512.

As for `COCCNC(=O)OCC1CCCC2(CC(OC(=O)NCc3cccc4ccccc34)CC(CCC(=O)N[C@@H](C)C(=O)OC)O2)O1` (stereo not given in full), the composite z-score in [1] was 0.278; in assay [6], 0.403; in assay [7], -0.157; in the assay with Torsin-1A (Homo sapiens) [8], 0.413; with Torsin-1A (Homo sapiens) [9], 0.41; in [10], 0.971. In assay [12], the composite z-score is -0.198. Further, the z-score in assay [2] is -0.862 (inactive); in [3], -0.496 (inactive); in [4], 0.376 (inactive); in [5] it was 1.47 (inactive); in assay [11], 0.434 (inactive); in assay [13], -1.58 (inactive). The z-score in assay [14] was -0.523 (inactive); in assay [15], -1.28 (inactive); in [16] it was 0.174 (inactive); in assay [17] it was -0.582; in assay [18], -0.155 (inactive); in [19], 1.49 (inactive). Moreover, the z-score in assay [20] was determined as 2.08.

Consider `CCc1cc2c(nc1CC)CCN(CCC(C)=NOC[C@@H](C)[C@H](OCc1ccccc1)C(C)C)C2`, for which the composite z-score in [1] is -0.608; in assay [6], -1.39; in [7], -0.302; with Torsin-1A (Homo sapiens) [8] it was -0.94; in the assay with Torsin-1A (Homo sapiens) [9], -1.22; in assay [10] it was -0.267. In assay [12], this compound showed a composite z-score of -1.28. The z-score in assay [2] was -1.09 (inactive); in [3] it was 0.241 (inactive); in [4] it was 0.387 (inactive); in assay [5], 0.113 (inactive); in assay [11], -0.64 (inactive); in [13] it was 1.29 (inactive). The z-score was -2.02 (inactive) in assay [14]; 0.513 (inactive) in assay [15]; -2.16 (inactive) in [16]; 1.35 in [17]; -2.3 (inactive) in [18]; -0.642 (inactive) in assay [19]. Moreover, in assay [20], the z-score is -4.09.

With `CCCNC(=O)OC[C@H]1O[C@H](CCON=C[C@@H](NS(=O)(=O)c2ccc(C)cc2)[C@H](C)C=CCC(=O)OC)C=C[C@@H]1Oc1ccc(OC)cc1`, the composite z-score in assay [1] was -0.208; in assay [6], -0.0974; in [7], 0.316; in the assay with Torsin-1A (Homo sapiens) [8] it was 0.0067; in the assay with Torsin-1A (Homo sapiens) [9], 0.488; in [10] it was -0.0635. Moreover, the composite z-score in assay [12] came to 0.0633. The z-score was -1.47 (inactive) in assay [2]; 0.169 (inactive) in [3]; 3.17 (inactive) in assay [4]; 0.26 (inactive) in assay [5]; 0.0368 (inactive) in [11]; 5.01 (inactive) in assay [13]. In addition, the z-score in [14] is 1.2 (inactive); in [15] it was 0.518 (inactive); in assay [16] it was 0.441 (inactive); in [17] it was -0.81; in assay [18] it was 0.173 (inactive); in [19], 0.361 (inactive). Further, the z-score in [20] is -0.746.

On to `COc1ccc(COC(=O)NN=C2C[C@@H](O)[C@@H](O)[C@@H]3[C@@H]4C(=O)N(c5cccc(Oc6ccccc6)c5)C(=O)[C@@H]4CC[C@H]23)cc1`, for which the composite z-score in assay [1] is -0.142; in [6], 0.993; in assay [7], -0.0375; in the assay with Torsin-1A (Homo sapiens) [8], -0.135; with Torsin-1A (Homo sapiens) [9], -0.144; in assay [10], -1.44. The compound further displayed a composite z-score in assay [12] of 0.4. Besides, the z-score was -3.56 (inactive) in [2]; 0.111 (inactive) in assay [3]; -0.293 (inactive) in [4]; 0.505 (inactive) in [5]; 0.249 (inactive) in assay [11]; 3.48 (inactive) in [13]. Further, the z-score in assay [14] was -0.469 (inactive); in [15], 1.89 (inactive); in assay [16] it was -2.15 (inactive); in assay [17], 0.0187; in assay [18], -1.26 (inactive); in assay [19], -1.6 (inactive). Also, the z-score in assay [20] is -1.49.

On to `COC(=O)[C@@H]1CC[C@H](C)[C@@H](c2ccc(Br)cc2)N1C[C@@H](O)CN=[N+]=[N-]`, for which the composite z-score was 0.538 in assay [1]; 0.398 in assay [6]; -0.224 in [7]; 0.54 in the assay with Torsin-1A (Homo sapiens) [8]; -0.117 with Torsin-1A (Homo sapiens) [9]; 0.581 in assay [10]. Also, the composite z-score in [12] is -0.147. Also, the z-score in assay [2] is -3.06 (inactive); in assay [3], -1.91 (inactive); in [4], 0.105 (inactive); in assay [5] it was -0.571 (inactive); in assay [11], -1.67 (inactive); in assay [13], 1.87 (inactive). For the same compound, the z-score in assay [14] is -0.514 (inactive); in assay [15], 0.27 (inactive); in assay [16] it was -0.956 (inactive); in assay [17], 1.84; in assay [18], 0.0777 (inactive); in assay [19] it was -1.37 (inactive). Besides, the z-score in assay [20] turned out to be 0.126.

For `COC(=O)[C@H](C)NC(=O)CCC1CC(OC(=O)NCc2cccc3ccccc23)CC2(CCCC(COC(=O)NCCOc3ccccc3)O2)O1` (stereo not given in full), the composite z-score in assay [1] was 0.029; in [6], 0.688; in [7], -0.025; with Torsin-1A (Homo sapiens) [8], 0.182; with Torsin-1A (Homo sapiens) [9] it was -0.13; in [10], 0.334. This compound had a composite z-score in [12] of -0.186. For the same compound, the z-score in assay [2] was -2.56 (inactive); in assay [3], 0.0153 (inactive); in assay [4] it was -0.709 (inactive); in assay [5], 0.222 (inactive); in [11], -0.677 (inactive); in assay [13], 7.46 (inactive). Moreover, the z-score in [14] is 0.622 (inactive); in assay [15], -0.363 (inactive); in assay [16], 0.346 (inactive); in [17], 0.152; in assay [18], 0.00289 (inactive); in assay [19], -0.292 (inactive). In assay [20], the z-score was -0.19.
